Data published in the supplement of paper PMC3334620.
The full ranking holds about 33,000 sequences; the median of “E-score (-0.5 to 0.5)” is about -0.04, and the highest 2% start at about 0.36. Many of the other results were omitted from the sample, so the highest values are more common in it than they were.

The sequences below were run against T1, Hmlalpha2 (UniProt P0CY09) (assay: PBM E-score (8-mer binding enrichment) (E-score (-0.5 to 0.5)); higher = stronger / more preferred TF binding). Details: protein concentration: 200 nM; construct: GST-full length.
T1 sequence: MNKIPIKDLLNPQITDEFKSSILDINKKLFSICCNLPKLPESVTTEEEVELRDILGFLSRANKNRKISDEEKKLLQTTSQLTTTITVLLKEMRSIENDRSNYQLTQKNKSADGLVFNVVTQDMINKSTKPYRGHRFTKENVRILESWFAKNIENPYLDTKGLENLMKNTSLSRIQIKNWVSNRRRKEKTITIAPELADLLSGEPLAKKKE
How it was run: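 Detection of bound protein used fluorescent anti-GST, with scans normalised by masliner. The proteins were GST-tagged yeast transcription factors applied at about 100-200 nM to universal all-10-mer Agilent arrays made double-stranded by primer extension. Each ungapped eight-base word, pooled with its reverse complement, was scored with an E-score from the Universal PBM Analysis Suite.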

In order of rising “PBM E-score” value:
1. CCGGCAGC  -0.36
2. CGAGCATA  -0.325
3. CGCCAGAG  -0.305
4. CCAGGCAG  -0.272
5. ATCTGGGG  -0.267
6. TACGGCCA  -0.262
7. CGGGCAAC  -0.261
8. ACCCGAGA  -0.255
9. GTGGCTGA  -0.248
10. CCCGGTGA  -0.242
11. AGCGGGGA  -0.24
12. CTGCCATC  -0.239
13. CCTCCCCA  -0.233
14. GAGGAAGC  -0.231
15. GAAGCTCC  -0.218
16. ACTTGAGG  -0.203
17. AAAGGGAC  -0.2
18. CTTCGGCA  -0.198
19. AGGTAAGC  -0.198
20. GAGGAGAA  -0.191
21. CAGCACCG  -0.189
22. AAGGCCAC  -0.186
23. AGATCCTA  -0.165
24. ACAGTCTG  -0.159
25. GGTGTGCA  -0.155
26. AGGAGTGG  -0.145
27. GGTTAACC  -0.142
28. CAGGCCCA  -0.135
29. ACCACGCT  -0.134
30. AGCTCCCA  -0.128
31. CCATGCGG  -0.12
32. CTATTCGC  -0.117
33. AAGCAGGG  -0.116
34. CATCAAGC  -0.116
35. ACCCTAAT  -0.101
36. ACGGGACT  -0.101
37. GATGTGCA  -0.091
38. TCCGCCGA  -0.0873
39. ACCTGCAG  -0.0825
40. AGACCTGC  -0.0816
41. AAGCGGGG  -0.0783
42. ATACCTCA  -0.072
43. AGTCTGCG  -0.0616
44. GATGTGGA  -0.0421
45. CCGGACGA  -0.0406
46. CGAAGATA  -0.04
47. AGCTGGAC  -0.0393
48. GGTGGACA  -0.0373
49. AAGTTCCG  -0.0355
50. GATGGTCC  -0.0351
51. ATCTTCTA  -0.0325
52. CGATTGCG  -0.0285
53. AAGAGATG  -0.0147
54. CCCTAACG  -0.0128
55. TCACACCA  -0.0124
56. AAAAAGGA  -0.00436
57. ACCCTGCA  0.0038
58. AGCACGCT  0.00597
59. ATGTCTTG  0.0125
60. ACTTCTTC  0.0141
61. CACGCCCC  0.0158
62. AATGCTCG  0.0169
63. AGCATTGC  0.0222
64. CCACAACA  0.0233
65. CTTTTATA  0.0262
66. ATGCTAAG  0.027
67. AGCACGCA  0.0284
68. CGTCGAAC  0.0323
69. CCACACCA  0.0331
70. GTGTGAGA  0.0378
71. ACGACATC  0.0415
72. ATACTATG  0.0473
73. ACCAGAAT  0.0511
74. GCGCGGTA  0.0518
75. ACTGCTCA  0.0532
76. CCGTTGTC  0.0589
77. GGGGTGTA  0.0612
78. CTAAACAA  0.0668
79. ATGGGAAT  0.0681
80. CCTAATCA  0.0766
81. AATGTGTG  0.0802
82. CTAAAAAC  0.0815
83. GGTGTATA  0.0823
84. ATAAACAG  0.0861
85. AATGTGTC  0.0899
86. CGTTGAAA  0.0902
87. AAGGTAAC  0.0918
88. AAACAACT  0.0928
89. GCTTTAAA  0.095
90. CACATAGA  0.0951
91. CGTGTGCA  0.0955
92. AAGTATCT  0.0958
93. ACTACGCT  0.106
94. AGCAATCG  0.108
95. CACGCGGA  0.109
96. ACTTTACT  0.109
97. GGAAACAC  0.119
98. GCAATCTA  0.119
99. GGTCTATA  0.121
100. AAAGCACA  0.123
101. AGTGTGTG  0.127
102. TGAAAGAA  0.129
103. AGTTAACT  0.129
104. CCTACATA  0.13
105. ATATACAG  0.131
106. ACTACAGG  0.133
107. ACGACATA  0.134
108. AAAACAGA  0.137
109. CTTTTACC  0.139
110. GGTACATA  0.141
111. CATGTGGA  0.144
112. ATCACGCG  0.144
113. GACATAGA  0.145
114. GGTTAAGA  0.148
115. ATAGATTA  0.151
116. ACTTTACC  0.151
117. CATGTGTC  0.152
118. GTATATAC  0.155
119. GACATATA  0.163
120. AAACAACC  0.168
121. GGGTAACA  0.17
122. AGTTATAA  0.172
123. TATCAAAA  0.173
124. AGTGTGTC  0.174
125. ACACATCA  0.183
126. GCACAACA  0.187
127. ATTTTACC  0.188
128. ATAAAAAG  0.19
129. CACACGCA  0.19
130. GTGCTCAA  0.197
131. CGTGTGTC  0.2
132. GCTTTACC  0.21
133. CTATACAC  0.213
134. AACAAGGC  0.219
135. CGTTATAA  0.222
136. CTGTAACA  0.223
137. TAAACTTA  0.228
138. AGTACATC  0.233
139. GAAGATAA  0.242
140. AAGTAACA  0.245
141. TGCTAACA  0.245
142. AGTTAACG  0.248
143. AACATACT  0.255
144. GCTACATA  0.255
145. CACATAAA  0.259
146. CACACGCG  0.264
147. AGTACAAG  0.267
148. CGTTAAAA  0.272
149. TTAAACAA  0.274
150. ACTACATC  0.275
151. AACATAAA  0.28
152. GGTTAAAA  0.28
153. CTACAACA  0.283
154. GTAAAAAA  0.286
155. CGCTTACA  0.287
156. GCGTAACA  0.29
157. GTATACAA  0.291
158. CTAAACAC  0.296
159. AAAAACAT  0.297
160. AGTGTACA  0.301
161. GACACGCA  0.301
162. ACAAACAT  0.305
163. ACACAACC  0.305
164. ATTTTACG  0.31
165. CACATATA  0.311
166. GACATACA  0.315
167. ACACAACT  0.317
168. ACACAGCC  0.317
169. ATAAACAA  0.323
170. CGTGTACC  0.326
171. CACATACA  0.33
172. CGTGTATC  0.332
173. CGTTAACA  0.34
174. ATATACAA  0.343
175. ATATATAC  0.345
176. GAATACAA  0.352
177. ATACAACA  0.355
178. GAATACGC  0.357
179. ACACAGCA  0.358
180. AACACGCC  0.359
181. AACATACG  0.363
182. CGTACATA  0.363
183. ATAAACAC  0.365
184. AAACAACA  0.367
185. AACATACA  0.368
186. ACACACCA  0.369
187. TACATAAA  0.369
188. GTAAACAA  0.37
189. AATGTGTA  0.371
190. TACATATA  0.374
191. ACACAACG  0.377
192. ACTACATA  0.378
193. GATGTGTA  0.38
194. ACACAACA  0.381
195. ACGACATG  0.382
196. ATAAACAT  0.383
197. GTAAAAAC  0.385
198. AACACGCT  0.387
199. AGTTAACA  0.392
200. AGTGTGTA  0.395
201. GTACAACA  0.395
202. TGTTATAA  0.399
203. AGTACATA  0.401
204. GCTTTACA  0.405
205. AACACGCG  0.406
206. ATTTTACA  0.41
207. GTGTAACA  0.411
208. GGTTAACA  0.412
209. AACACGCA  0.412
210. CGTGTGTA  0.413
211. AGTACATG  0.415
212. GTAAACAC  0.416
213. GTATACAC  0.416
214. ATATACAC  0.422
215. GGTGTGTA  0.423
216. ACACAGCG  0.424
217. TGTTAACA  0.426
218. CATGTGTA  0.427
219. TACATAGA  0.427
220. ACTTTACA  0.429
221. TGTTAAAA  0.43
222. ACTACATG  0.43
223. ATATACAT  0.435
224. TACACGCA  0.442
225. TACATACA  0.443
226. GAATACAC  0.451
227. CGTGTATA  0.452
228. CTTTTACA  0.453
229. ATGTAACA  0.454
230. CGTGTACA  0.467
